According to PubChem BioAssay (Tox21):
Values joined by “and” are separate entries in the source; they are usually repeats but may differ in a detail not shown here. Equal values may be shown once. Some structures have more than one record in an assay (separate samples or runs), and their calls can disagree. Active and inactive are the calls of the source. Where a call stands in place of a potency, no number is given. Unless noted, the call rests on the fitted dose curve; in most records, active means well fitted curve in the direction sought with a large enough effect in the repeat runs; inconclusive means weak or mixed curves; inactive means no such curve, though single readings can be large; an effect the other way counts as inactive or inconclusive.

Assays:
[1] = qHTS assay to identify small molecule antagonists of the thyroid receptor (TR) signaling pathway (AID 743065); further: nearly all actives have a fitted effect of over 55% in size; further: potency means the concentration at half of the fitted maximal effect
Procedure, shortened: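 GH3.TRE-Luc rat pituitary cells (two TREs driving luciferase) were dosed with compound, then stimulated with 1 nM T3 (final) for 23.5 h at 37 C. ONE-Glo luminescence was the read-out, with CellTiter-Fluor fluorescence as the cytotoxicity counter-screen.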

[2] = tested on: thyroid hormone receptor (rat, GH3 cells); experiment: qHTS assay to identify small molecule agonists of the thyroid receptor (TR) signaling pathway (AID 743066; calls by dose curve)
[3] = target: Estrogen receptor (Homo sapiens) (UniProt P03372); experiment: qHTS assay to identify small molecule antagonists of the estrogen receptor alpha (ER-alpha) signaling pathway (AID 743069; active means well fitted curve in the direction sought with a large enough effect in the signal ratio in the repeat runs, not every such curve was filed as active; inconclusive means weak or mixed curves, or effect the other way; inactive means no such curve, though single readings can be large or run the other way; the % refers to the signal ratio; further: potency means the concentration at half of the fitted maximal effect)
Procedure, shortened: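 Reporter cells (ER-alpha-bla, HEK293 background) are conditioned overnight in stripped-serum medium (2% charcoal-stripped FBS). Compound and 17beta-estradiol exposure runs 18 hr at 37C, 5% CO2.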

[4] = target: Estrogen receptor (Homo sapiens) (UniProt P03372); experiment: qHTS assay to identify small molecule agonists of the estrogen receptor alpha (ER-alpha) signaling pathway (AID 743075; calls by dose curve;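 further: HEK293 GripTite cells with ER-alpha and UAS-driven beta-lactamase reporter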; further: potency means the concentration at half of the fitted maximal effect)
[5] = qHTS assay to identify small molecule antagonists of the estrogen receptor alpha (ER-alpha) signaling pathway using the BG1 cell line (AID 743080; calls by dose curve;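 further: BG1 cells stimulated with 17beta-estradiol alongside compound; nearly all actives have a fitted effect of over 25% in size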; further: potency means the concentration at half of the fitted maximal effect)
Procedure, shortened: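 Luciferase inhibition measured with ONE-Glo after 30 min at RT in BG1Luc4E2 cells given test compounds and 17beta-estradiol for 21.5 h at 37 C; CellTiter-Fluor viability read in the same wells beforehand.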

[6] = qHTS assay to identify small molecule antagonists of the estrogen receptor alpha (ER-alpha) signaling pathway using the BG1 cell line - cell viability counter screen (AID 743081);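 further: compound given together with 17beta-estradiol as the ER stimulus; nearly all actives have a fitted effect of over 45% in size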; further: potency means the concentration at half of the fitted maximal effect
[7] = target: Aromatase (Homo sapiens) (UniProt P11511); experiment: qHTS assay to identify aromatase inhibitors (AID 743083); further: nearly all actives have a fitted effect of over 55% in size; further: potency means the concentration at half of the fitted maximal effect
[8] = qHTS assay to identify aromatase inhibitors - cell viability counter screen (AID 743084);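 further: cells stimulated with testosterone during compound exposure; nearly all actives have a fitted effect of over 55% in size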; further: potency means the concentration at half of the fitted maximal effect
[9] = target: Aryl hydrocarbon receptor (Homo sapiens) (UniProt P35869); experiment: qHTS assay to identify small molecule that activate the aryl hydrocarbon receptor (AhR) signaling pathway (AID 743085);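 further: HG2L7.5c1 human HepG2 liver cells with stably integrated DRE-driven firefly reporter; series mostly up to about 70 µM; nearly all actives have a fitted effect of over 15% in size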
Procedure, shortened: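 HepG2 cells stably carrying a 20-DRE firefly luciferase reporter (HG2L7.5c1) treated with compound for 24 hr at 37C. Luciferase read by ONE-Glo luminescence, with CellTiter-Fluor viability read first.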

[10] = qHTS assay to identify small molecule that activate the aryl hydrocarbon receptor (AhR) signaling pathway - cell viability counter screen (AID 743086); further: nearly all actives have a fitted effect of over 45% in size; further: potency means the concentration at half of the fitted maximal effect
Procedure, shortened: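 HepG2-AhR-luc (HG2L7.5c1) cells, 4000/well, treated 24 h at 37 C with compound; viability measured as CellTiter-Fluor fluorescence after 30 min in the same wells as the luciferase read.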

[11] = target: Peroxisome proliferator-activated receptor gamma (Homo sapiens) (UniProt P37231); experiment: qHTS assay to identify small molecule agonists of the peroxisome proliferator-activated receptor gamma (PPARg) signaling pathway (AID 743094; active means well fitted activation curve with a large enough effect in the signal ratio in the repeat runs, not every such curve was filed as active; inconclusive means weak or mixed curves, or effect the other way; inactive means no such curve, though single readings can be large or run the other way; the % refers to the signal ratio)
Procedure, shortened: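 Compounds dissolved in DMSO were added to PPARg UAS-bla HEK293H cells for 17 h at 37C, and reporter expression was quantified by fluorescence intensity after 1 h with LiveBLAzer B/G FRET substrate.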

[12] = qHTS assay for small molecule agonists of the antioxidant response element (ARE) signaling pathway (AID 743202; active means well fitted activation curve with a large enough effect in the signal ratio in the repeat runs, not every such curve was filed as active; inconclusive means weak or mixed curves, or effect the other way; inactive means no such curve, though single readings can be large or run the other way; the % refers to the signal ratio; further: potency means the concentration at half of the fitted maximal effect)
Procedure, shortened: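 Agonist mode reporter screen: HepG2 cells with ARE-controlled beta-lactamase are incubated with test compounds for 16 h at 37 C, and beta-lactamase activity is measured as fluorescence of cleaved B/G FRET substrate.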

[13] = qHTS assay for small molecule agonists of the antioxidant response element (ARE) signaling pathway - cell viability counter screen (AID 743203; calls by dose curve; further: nearly all actives have a fitted effect of over 55% in size; further: potency means the concentration at half of the fitted maximal effect)
Procedure, shortened: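 Following 16 hrs of compound treatment at 37C, HepG2 cells with an ARE-controlled beta-lactamase gene were lysed with CellTiter-Glo. Luminescence was read after 30 min at room temperature.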

[14] = qHTS assay for small molecule activators of the heat shock response signaling pathway - cell viability counter screen (AID 743209); further: nearly all actives have a fitted effect of over 50% in size; further: potency means the concentration at half of the fitted maximal effect
Procedure, shortened: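 Readout: CellTiter-Glo luminescence, 30 min at room temperature. System: HSE-bla HeLa cells, 1500/well, plated overnight. Treatment: compounds in DMSO, 5 h at 37 C.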

[15] = qHTS assay for small molecule activators of the heat shock response signaling pathway (AID 743210; active means well fitted activation curve with a large enough effect in the signal ratio in the repeat runs, with a control signal flat, not every such curve was filed as active; inconclusive means weak or mixed curves; the % refers to the signal ratio;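 further: HeLa cells with beta-lactamase reporter driven by heat shock elements; series mostly up to about 63 µM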)
Procedure, shortened: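 Quantitative high-throughput format using an engineered HeLa line in which heat shock response elements drive beta-lactamase; after 5 h with compound, cells received a B/G FRET substrate and fluorescence was read.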

[16] = qHTS assay to identify small molecule antagonists of the thyroid receptor (TR) signaling pathway - cell viability counter screen (AID 743064); further: nearly all actives have a fitted effect of over 50% in size; further: potency means the concentration at half of the fitted maximal effect
Procedure, shortened: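 GH3.TRE-Luc rat pituitary cells dosed after 4 hr plating, co-stimulated with T3 at 1 nM final, incubated 23.5 h at 37 C. Viability measured in the same wells by CellTiter-Fluor fluorescence after 30 min further at 37 C.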

[17] = qHTS assay to identify small molecule antagonists of the estrogen receptor alpha (ER-alpha) signaling pathway - cell viability counter screen (AID 743074; calls by dose curve;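 further: HEK293 cells carrying ER-alpha-UAS-bla reporter stimulated with 17beta-estradiol; nearly all actives have a fitted effect of over 45% in size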; further: potency means the concentration at half of the fitted maximal effect)
[18] = target: Peroxisome proliferator-activated receptor gamma (Homo sapiens) (UniProt P37231); experiment: qHTS assay to identify small molecule antagonists of the peroxisome proliferator-activated receptor gamma (PPARg) signaling pathway (AID 743191; calls by dose curve; further: nearly all actives have a fitted effect of over 30% in size; further: potency means the concentration at half of the fitted maximal effect)
Procedure, shortened: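 GeneBLAzer PPARg UAS-bla HEK293H cells, 5 h post-plating, exposed to compounds 17 h at 37C. LiveBLAzer B/G FRET substrate added for 1 h at room temperature; beta-lactamase reporter read by fluorescence intensity.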

[19] = qHTS assay to identify small molecule antagonists of the peroxisome proliferator-activated receptor gamma (PPARg) signaling pathway - cell viability counter screen (AID 743194); conditions: Potency: co-treated with 50 nM rosiglitazone unless noted; further: nearly all actives have a fitted effect of over 55% in size; further: potency means the concentration at half of the fitted maximal effect
Procedure, shortened: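 Cytotoxicity counter screen in PPARg-bla HEK293H cells, same wells as reporter assay. Compounds plus 50 nM rosiglitazone (final) for 17 h at 37 C, then viability read by CellTiter-Glo luminescence.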

[20] = target: Estrogen receptor (Homo sapiens) (UniProt P03372); experiment: qHTS assay to identify small molecule agonists of the estrogen receptor alpha (ER-alpha) signaling pathway using the BG1 cell line (AID 743079); further: nearly all actives have a fitted effect of over 20% in size; further: potency means the concentration at half of the fitted maximal effect

Estrogen receptor (Homo sapiens), sequence (P03372 whole entry, looked up): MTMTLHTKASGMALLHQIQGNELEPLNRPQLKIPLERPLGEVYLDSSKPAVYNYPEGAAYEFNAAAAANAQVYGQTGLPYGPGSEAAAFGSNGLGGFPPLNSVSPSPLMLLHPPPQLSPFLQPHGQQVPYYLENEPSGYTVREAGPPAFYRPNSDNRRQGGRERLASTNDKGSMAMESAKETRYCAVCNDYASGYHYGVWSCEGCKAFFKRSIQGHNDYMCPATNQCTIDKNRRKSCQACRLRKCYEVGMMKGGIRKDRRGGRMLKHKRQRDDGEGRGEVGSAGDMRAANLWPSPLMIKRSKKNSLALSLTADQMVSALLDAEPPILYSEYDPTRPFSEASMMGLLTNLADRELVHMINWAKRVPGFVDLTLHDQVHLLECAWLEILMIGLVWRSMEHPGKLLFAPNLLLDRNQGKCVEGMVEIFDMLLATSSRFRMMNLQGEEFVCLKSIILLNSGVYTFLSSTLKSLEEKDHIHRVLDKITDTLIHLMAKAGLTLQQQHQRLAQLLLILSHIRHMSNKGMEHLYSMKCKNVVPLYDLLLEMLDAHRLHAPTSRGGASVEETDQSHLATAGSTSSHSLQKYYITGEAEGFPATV
Peroxisome proliferator-activated receptor gamma (Homo sapiens), sequence (P37231 whole entry, looked up): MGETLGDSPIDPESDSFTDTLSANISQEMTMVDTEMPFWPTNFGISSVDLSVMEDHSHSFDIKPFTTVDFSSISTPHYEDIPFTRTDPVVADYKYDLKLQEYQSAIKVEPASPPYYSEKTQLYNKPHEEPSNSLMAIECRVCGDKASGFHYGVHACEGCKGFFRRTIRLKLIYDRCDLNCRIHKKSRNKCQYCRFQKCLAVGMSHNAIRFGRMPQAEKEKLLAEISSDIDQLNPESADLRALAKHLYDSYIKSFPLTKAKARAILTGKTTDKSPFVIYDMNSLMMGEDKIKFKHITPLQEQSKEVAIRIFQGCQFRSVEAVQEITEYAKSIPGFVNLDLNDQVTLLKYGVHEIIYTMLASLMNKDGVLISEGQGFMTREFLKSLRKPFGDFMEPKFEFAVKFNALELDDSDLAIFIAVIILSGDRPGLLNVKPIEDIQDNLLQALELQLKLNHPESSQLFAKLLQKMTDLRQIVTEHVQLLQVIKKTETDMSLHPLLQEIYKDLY
Aryl hydrocarbon receptor (Homo sapiens), sequence (P35869 whole entry, looked up): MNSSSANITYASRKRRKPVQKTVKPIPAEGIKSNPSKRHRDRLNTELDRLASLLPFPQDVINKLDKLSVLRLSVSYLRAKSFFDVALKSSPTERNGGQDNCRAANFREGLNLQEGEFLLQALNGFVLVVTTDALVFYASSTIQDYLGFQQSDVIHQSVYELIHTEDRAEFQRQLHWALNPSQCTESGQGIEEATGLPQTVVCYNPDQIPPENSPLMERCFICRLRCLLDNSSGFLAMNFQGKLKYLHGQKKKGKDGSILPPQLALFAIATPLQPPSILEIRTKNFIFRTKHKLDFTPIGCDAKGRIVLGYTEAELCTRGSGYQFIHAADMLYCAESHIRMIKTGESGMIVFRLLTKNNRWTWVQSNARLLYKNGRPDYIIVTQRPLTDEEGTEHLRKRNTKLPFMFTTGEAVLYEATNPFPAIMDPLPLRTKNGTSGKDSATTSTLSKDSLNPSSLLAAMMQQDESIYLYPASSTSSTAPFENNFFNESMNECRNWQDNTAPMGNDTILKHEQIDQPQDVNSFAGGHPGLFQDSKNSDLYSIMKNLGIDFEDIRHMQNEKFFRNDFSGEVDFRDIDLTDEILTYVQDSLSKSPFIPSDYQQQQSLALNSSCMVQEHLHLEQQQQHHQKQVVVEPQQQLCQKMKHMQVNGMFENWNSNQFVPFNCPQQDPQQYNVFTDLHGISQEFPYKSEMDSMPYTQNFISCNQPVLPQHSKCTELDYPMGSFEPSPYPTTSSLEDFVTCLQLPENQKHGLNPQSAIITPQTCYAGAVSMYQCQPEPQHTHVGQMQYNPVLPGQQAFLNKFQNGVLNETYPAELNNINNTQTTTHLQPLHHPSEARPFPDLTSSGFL
Aromatase (Homo sapiens), sequence (P11511 whole entry, looked up): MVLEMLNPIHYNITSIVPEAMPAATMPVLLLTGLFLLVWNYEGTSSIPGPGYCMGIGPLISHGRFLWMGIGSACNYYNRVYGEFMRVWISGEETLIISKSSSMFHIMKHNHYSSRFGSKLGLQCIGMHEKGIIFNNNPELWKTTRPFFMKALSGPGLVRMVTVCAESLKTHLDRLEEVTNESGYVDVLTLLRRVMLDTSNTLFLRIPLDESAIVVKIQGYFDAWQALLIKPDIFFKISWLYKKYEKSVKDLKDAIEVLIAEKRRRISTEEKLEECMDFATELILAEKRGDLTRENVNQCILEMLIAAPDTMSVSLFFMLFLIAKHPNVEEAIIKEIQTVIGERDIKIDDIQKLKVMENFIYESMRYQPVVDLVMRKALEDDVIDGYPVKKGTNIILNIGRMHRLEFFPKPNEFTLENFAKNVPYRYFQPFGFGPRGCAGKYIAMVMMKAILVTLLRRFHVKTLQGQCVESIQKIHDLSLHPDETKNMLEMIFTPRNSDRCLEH

| SMILES | Potency [1] | outcome [2] | Potency [3] | Potency [4] | Potency [5] | Potency [6] | Potency [7] | Potency [8] | Potency [9] | Potency [10] | Potency [11] | Potency [12] | Potency [13] | Potency [14] | Potency [15] | Potency [16] | Potency [17] | Potency [18] | Potency [19] | Potency [20] |
| --- | --- | --- | --- | --- | --- | --- | --- | --- | --- | --- | --- | --- | --- | --- | --- | --- | --- | --- | --- | --- |
| CCOC(=O)OC1=C(c2cc(C)ccc2C)C(=O)NC12CCC(OC)CC2 (centres undefined) | 54.4 µM (active) | inactive | inactive | inactive | inactive | inactive | inactive | inactive | inactive | inactive | inactive | inactive | inactive | inactive | inactive |  |  |  |  |  |
| CC(C)(C)c1ccc(CSc2cnn(C(C)(C)C)c(=O)c2Cl)cc1 |  |  |  |  | 0.0109 µM (active) | 27.3 µM (active) | 61.1 µM (active) | inactive | inactive | inactive |  |  | 24.3 µM (active) |  | inactive | 54.5 µM (active) |  |  |  |  |
| CC(C)[C@H](C(=O)O[C@H](C#N)c1cccc(Oc2ccccc2)c1)c1ccc(Cl)cc1 |  | inactive |  |  |  | inactive | inactive | inactive | inactive | inactive |  | inactive | inactive | inactive |  | inactive | inactive |  |  |  |
| CC1(C)[C@H](C(=O)O[C@H](C#N)c2cccc(Oc3ccccc3)c2)[C@@H]1/C=C(\Cl)C(F)(F)F |  | inactive |  |  |  | inactive | inactive | inactive | inactive | inactive |  | inactive | inactive | inactive |  | inactive | inactive | inactive | inactive |  |
| CC(C)CCCCCOC(=O)c1ccccc1C(=O)OCCCCCC(C)C | inactive | inactive |  | inactive | inactive | inactive | inactive | inactive | inactive | inactive | inactive | inactive | inactive | inactive | inactive |  | inactive | inactive | inactive | inactive |
| CCCCCCCCCCCCCCCC[N+](C)(C)C |  |  |  |  |  | inactive | 16.8 µM (active) and 11.8 µM (active) and 30.6 µM (active) | 29.5 µM (active) and 68.6 µM (active) | inactive | inactive and 68.6 µM (active) |  |  | 29.5 µM (active) and 24.3 µM (active) and 29.8 µM (active) | 21.1 µM (active) and 43.6 µM (active) |  | 9.44 µM (active) and 20.9 µM (active) and 13.7 µM (active) | 21.3 µM (active) and 4.72 µM (active) and 49 µM (active) |  | 18.8 µM (active) and 29.8 µM (active) |  |
| Oc1ccc(C(=C(Cl)Cl)c2ccc(O)cc2)cc1 |  | inactive |  |  | inactive | inactive | inactive | 48.5 µM (active) |  | inactive |  | 24.3 µM (active) |  | inactive |  | inactive |  | 17.3 µM (active) |  | 0.243 µM (active) |
| CCN(CC)C(=S)[S-].CCN(CC)C(=S)[S-].[Zn+2] |  |  |  | 54.5 µM [inconclusive] (active) |  | 42.9 µM (active) | 0.096 µM (active) | 0.096 µM (active) | inactive | inactive |  |  | 3.82 µM (active) |  |  | 5.4 µM (active) | 4.86 µM (active) |  |  |  |
| [Cl][Sb]([Cl])[Cl] |  | inactive |  |  |  | inactive | inactive | inactive | inactive | inactive | inactive | 5.45 µM (active) | inactive | inactive |  | 17.2 µM (active) | inactive |  |  |  |
| Nc1ccc(Cc2ccc(N)c(Cl)c2)cc1Cl |  |  | 4.22 µM [inconclusive] (active) | inactive |  | inactive | 29.6 µM (active) |  |  | inactive | inactive |  |  |  |  | 52.7 µM (active) | inactive |  |  |  |
| C[C@H]1CC[C@@H]2[C@@H](C)[C@H]3[C@H](C[C@H]4[C@@H]5CC=C6CC(O[C@@H]7O[C@H](CO)[C@H](O)[C@H](O[C@@H]8O[C@H](CO)[C@@H](O)[C@H](O)[C@H]8O)[C@H]7O[C@H]7O[C@@H](C)[C@H](O)[C@@H](O)[C@H]7O)CC[C@]6(C)[C@H]5CC[C@]34C)N2C1 (some centres undefined) |  | inactive |  |  | 17.8 µM (active) | inactive | 25.1 µM (active) | 19.9 µM (active) | inactive | inactive | inactive |  | 7.94 µM (active) | 16 µM (active) |  | 18.8 µM (active) and inactive | 16.9 µM (active) and inactive |  |  | inactive |
| CCN |  | inactive |  |  | inactive | inactive | inactive | inactive | inactive | inactive | inactive | inactive | inactive | inactive |  | inactive | inactive | inactive | inactive |  |
| CC(=O)[O-].CC(=O)[O-].[Hg+2] |  |  |  |  |  | 61.1 µM (active) | 2.73 µM (active) | 3.86 µM (active) | inactive | 7.7 µM (active) |  |  | 1.22 µM (active) | 1.38 µM (active) |  | 1.37 µM (active) | 49 µM (active) |  | 977 nM (active) |  |
| CC(Cc1ccc(C(C)(C)C)cc1)CN1C[C@@H](C)O[C@@H](C)C1 (some centres undefined) |  | inactive |  |  |  | inactive |  |  | inactive | inactive | inactive |  |  | inactive | inactive | inactive | inactive |  | 49000 nM (active) |  |
| ClC1=C(Cl)[C@]2(Cl)[C@H]3[C@H]([C@H]4C=C[C@H]3C4)[C@@]1(Cl)C2(Cl)Cl | 68.6 µM (active) | inactive |  | inactive | inactive | inactive | inactive | inactive | inactive | inactive | inactive |  | inactive | inactive | inactive |  | inactive |  |  | 27.3 µM (active) |
